PubChem BioAssay AID686978 (National Center for Advancing Translational Sciences (NCATS), 2013)
About 64,000 (15%) of roughly 420,000 compounds were called active. About 27% were inconclusive and are not listed. The call rests on the fitted dose curve; in most records, active means well fitted inhibition curve with a large enough effect; inconclusive means small, poorly fitted or top-dose-only effect; inactive means flat fitted curve, though single readings scatter. Not all results are given here. A call without a number means that no potency is given here.

Experiment: qHTS for Inhibitors of human tyrosyl-DNA phosphodiesterase 1 (TDP1): qHTS in cells in absence of CPT; further: nearly all actives have a fitted effect of over 55% in size
Conditions: DT40 Tdp1-/- hTDP1 cells, no CPT, ATP luminescence, 48 h; activity change, negative = growth inhibition: at 46.2 µM (top of the series)
How it was run: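 Growth of hTDP1-complemented DT40 Tdp1-knockout cells is measured by ATP luminescence after at least 48 hr compound exposure at 37 °C, with DMSO substituting for the 20 nM CPT used in the parallel screen.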
Potency means the concentration at half of the fitted maximal effect.

| Structure (SMILES) | Potency |
| --- | --- |
| CN(C)c1ccc(NC(=O)c2ccncc2)c2ccccc12 | inactive |
| CCOc1ccc(CCNC(=O)CN2C(=O)NC3(CCc4ccccc43)C2=O)cc1OCC (configuration not stated) | inactive |
| Cc1oc(-c2ccccc2F)nc1CN1CCC(C(=O)NCCc2ccc(Cl)cc2)CC1 | 16.4 µM (active) |
| COc1cc([N+](=O)[O-])ccc1NC(=O)COC(=O)CCOc1ccc(C)cc1 | 6.51 µM (active) |
| CCC(C)NC(=O)c1ccccc1NC(=O)c1ccccc1N(C)S(C)(=O)=O (configuration not stated) | inactive |
| CN(c1ccccc1)S(=O)(=O)c1cccc(NC(=O)Cc2ccc(Cl)cc2)c1 | 23.1 µM (active) |
| Cc1csc(NC(=O)CSc2nc(=O)cc(N)n2-c2ccc(F)cc2)n1 | inactive |
| Cc1c(CNC2CCCCC2)c(C(=O)O)c(C)n1Cc1cccc(Cl)c1 | inactive |
| CN(C)C(CNC(=O)c1ccc(OCc2cn3ccccc3n2)cc1)c1ccco1 (configuration not stated) | inactive |
| CCCOc1ccc(C(=O)CCC(=O)OC(C)C(=O)Nc2ccc(NC(C)=O)cc2)cc1 (configuration not stated) | inactive |
| Cn1c(SCC(=O)Nc2ccc(Cl)cc2)nc(O)cc1=O | inactive |
| COc1ccc(C2CC(c3cccs3)=NN2c2ccc(F)cc2)cc1OC (configuration not stated) | inactive |
| Cc1ccccc1CSc1nnc(Cn2c(=O)sc3ccccc32)n1C | inactive |
| Cc1nn(Cc2ccc(F)cc2)c(C)c1NC(=O)c1cccnc1Cl | inactive |
| CCOC(=O)c1[nH]c2ccc(C)cc2c1N=C(C)N(C)C | inactive |
| Cn1ccc(=Nc2ccc(NC(=O)c3ccc(N=c4ccn(C)c5ccc([N+](=O)[O-])cc45)cc3)cc2)cc1 | 3.66 µM (active) |
| CC(C)C1Nc2c(C(=O)O)cccc2C(Nc2ccccc2C(=O)O)C1(C)C (configuration not stated) | inactive |
| O=C(O)c1ccc2c(c1)N(Cc1ccc(F)cc1)C(=O)c1ccccc1S2=O (configuration not stated) | 14.6 µM (active) |
| COc1ccc(-n2c(C)csc2=S)cc1 | inactive |
| COc1ccccc1N1CCN(C(=O)c2c(-c3c(Cl)cccc3Cl)noc2C)CC1 | 20.6 µM (active) |
| Cc1nnc(NC(=O)Cn2c(=O)sc3ccccc32)s1 | inactive |
| CN1CCCc2cc(C#N)c(=O)[nH]c21 | inactive |
| C=CCNC(=O)c1ccccc1SCc1c(C)noc1C | inactive |

| Structure (SMILES) | Potency |
| --- | --- |
| O=C1NC(Cc2ccccc2)c2nc3ccc(Br)cc3c(=O)n2-c2cc3ccccc3cc21 (configuration not stated) | 7.31 µM (active) |
| COc1ccc(S(=O)(=O)N2CCN(C(=O)c3cc(C)oc3C)CC2)cc1 | inactive |
| COc1cccc(NC(=S)NC(=O)c2c(Cl)c(C)nn2C)c1 | inactive |
| CCOC(=O)CSc1nc2c(c(=O)n(C)c(=O)n2C)n1Cc1ccccc1F | inactive |
| CC(Oc1ccc(F)cc1F)C(=O)/C=C/N(C)C (configuration not stated) | inactive |
| Cc1coc2cc3oc(=O)c(CCC(=O)O)c(C)c3cc12 | inactive |
| Cc1cc(C(=O)N/N=C\C(Br)=C\c2ccccc2)c(C)o1 | 16.4 µM (active) |
| CC(C)S(=O)(=O)c1csc(NC(=O)Nc2ccc(Cl)cc2)c1Cl | 16.4 µM (active) |
| CCC1Oc2ccccc2N(CC(=O)NCCCN2CCN(CC)CC2)C1=O (configuration not stated) | inactive |
| Cc1ccc(NC(=O)Nc2sc3nc4n(c(=O)c3c2C)CCC(C)CC4)c(Cl)c1 (configuration not stated) | 11.6 µM (active) |
| O=C(O)c1c(NC(=O)N2CCCC2)sc2c1CCCC2 | inactive |
| O=C(Cc1ccc(S(=O)(=O)N2CCOCC2)s1)NCCOc1ccccc1F | inactive |
| c1ccc(CN=C2Nc3ccccc3CS2)nc1 | inactive |
| CCN1C(=O)[C@H]2[C@@H](c3ccc(C)cc3)N3C(=O)N(c4cccc(Br)c4)C(=O)[C@@]3(CC)[C@H]2C1=O | inactive |
| Cc1cc(N2CCN(Cc3ccc4c(c3)OCO4)CC2)n2ncnc2n1 | inactive |
| O=C(CSc1nc2ccccc2[nH]1)N/N=C/C=C\c1ccccc1[N+](=O)[O-] | 20.6 µM (active) |
| Cc1nc(-c2ccc(Cl)cc2)sc1C1(C)CC(c2ccc(Br)cc2)=NO1 (configuration not stated) | inactive |
| CC1(C)CC(=O)c2cc(C(=O)NCc3ccccc3)c(=O)[nH]c2C1 | inactive |
| COc1ccc([N+](=O)[O-])cc1NCC(=O)c1ccc(C)cc1 | inactive |
| COc1ccc(Cl)cc1NC(=O)CN(C)C(=O)CNC(=O)C12CC3CC(CC(C3)C1)C2 | inactive |
| COc1ccc(/C(N)=N/OC(=O)CCCc2ccccc2)cc1 | inactive |
| CN1c2ccc([N+](=O)[O-])cc2C(C)(C)C12C=Cc1cc(C(=O)O)ccc1O2 (configuration not stated) | inactive |
| COc1ccc(NC(=O)CN(C)C(=O)Cc2coc3cc(C)c(C)cc23)cc1 | inactive |

| Structure (SMILES) | Potency |
| --- | --- |
| CC1(C)Cc2nc3sc4c(SCC(=O)NC(c5ccccc5)c5ccccc5)ncnc4c3cc2CO1 | 8.2 µM (active) |
| Cc1nn2c(=O)cc(COC(=O)c3cccc(NC(=O)COc4ccccc4Cl)c3)nc2s1 | inactive |
| CC(C)(C)NC(=O)CN(C(=O)c1ccc(Cl)nc1)c1cccc2ccccc12 | inactive |
| CCC(=O)Nc1sc(C(=O)Nc2ccccc2)c(C)c1C(=O)OC | inactive |
| COc1ccc(CC(=O)OC(C)C(=O)Nc2ccc(S(N)(=O)=O)cc2)cc1 (configuration not stated) | inactive |
| CC(=O)Oc1ccc(N(C(C)=O)S(=O)(=O)c2ccc3ccccc3c2)cc1Br | inactive |
| N#Cc1cc2[nH]c(=O)c(=O)[nH]c2cc1[N+](=O)[O-] | inactive |
| CNC(=O)c1csc(-c2ccccc2)n1 | inactive |
| Cc1cccn2c(=O)nc(SCC(=O)NCc3ccccc3Cl)nc12 | inactive |
| CCOC(=O)c1c(NC(=O)CSc2cn(CCNC(=O)c3cccc(C(F)(F)F)c3)c3ccccc23)sc2c1CCC2 | inactive |
| COC(=O)[C@@H]1C[C@@]2(O)[C@H](O)[C@H](O)[C@H](O)C[C@H]2N1Cc1ccc(C(C)(C)C)cc1 | inactive |
| Cc1ccc(C(=O)N2CCN(C(=O)N3CCOCC3)CC2)cc1 | inactive |
| O=C(COC(=O)/C=C/c1cccc(Cl)c1)NCCc1ccccc1 | inactive |
| COc1ccc(Cl)cc1NC(=O)NCC1CCN(Cc2ccccc2F)CC1 | inactive |
| O=C(Nc1cccc2ccccc12)N1CCN(Cc2ccc3c(c2)OCO3)CC1 | inactive |
| O=C(CN1CCOCC1)Nc1c2c(nc3c1CCC3)CCC2 | inactive |
| Cc1oc(-c2ccccc2)nc1Cn1c(SCc2cccc(C(F)(F)F)c2)nc2cccnc21 | 25.9 µM (active) |
| COc1cc(N=Cc2c(O)[nH]c3ccccc23)cc(OC)c1OC | 13 µM (active) |
| CCc1ccc(NC(=O)CN2CCC(C(=O)c3ccc(OC)cc3)CC2)cc1 | 23.1 µM (active) |
| CN(CC(=O)NCc1ccncc1)S(=O)(=O)c1ccc(Br)cc1 | inactive |
| Nc1ccc2c(c1)C(=Cc1cccnc1)c1ccccc1-2 | inactive |
